Source: PubChem BioAssay
For part of these data: Measured potencies and affinities stand elsewhere. Calls of active or inactive are those of the source.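 How the source made its calls, unless noted: active means primary screen activator hit with a dose response curve and TRPC4 channel activation at any tested dose; inactive means no activation, no dose response, or not a primary hit.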

Columns and labels:
[1] = tested on: TRPC4 beta (transient receptor potential cation channel C4), mouse; assay: activators of mouse TRPC4 channel, confirmation, cell-based, Fluo4 calcium, HEK293 TRPC4beta/mu-opioid, duplicates, 10 µM (AID 2426;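 active means fluorescence ratio normalized to control raised more than 50% in primary screen plus both repeat runs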); settings: Fluo4 calcium fluorescence, at 10 µM; active compounds read high
[2] = tested on: transient receptor potential cation channel C4 beta (TRPC4), mouse; assay: activators of mouse TRPC4 channel, confirmation, cell-based, second round, Fluo4, HEK293 TRPC4beta/mu-opioid, 1 µM (AID 2461;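 active means primary screen active and over 50% activation in each of two duplicate runs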); settings: Fluo4 calcium fluorescence, at 1 µM; active compounds read high
[3] = tested on: TRPC4 (transient receptor potential cation channel C4 beta), mouse; assay: positive allosteric modulators of mouse TRPC4, confirmation, cell-based, second round, Fluo-4, HEK293 TRPC4beta/mu-opioid, 1 µM (AID 2554;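 active means primary screen hit whose fluorescence ratio, in both repeats, exceeds the weak agonist control mean by 3 SD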); settings: DAMGO EC20, Fluo-4 calcium flux, at 1 µM; active compounds read high
[4] = tested on: TRPC4 beta (transient receptor potential cation channel C4), mouse; assay: positive allosteric modulators of mouse TRPC4, confirmation, cell-based, Fluo-4, HEK293 TRPC4beta/mu-opioid (AID 2555;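 active means primary screen hit whose calcium fluorescence ratio, in both repeats, exceeds the weak agonist control mean by 3 SD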); settings: DAMGO EC20, Fluo-4 calcium flux, at 10 µM; active compounds read high
[5] = molecular target: Short transient receptor potential channel 4 (Mus musculus) (UniProt Q9QUQ5); assay: inhibitors of mouse TRPC4 channel, confirmation, cell-based, Fluo4, HEK293 TRPC4beta/mu-opioid (AID 2636;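 active means calcium signal cut by more than 3 SD below the full-agonist control yet still positive, in both repeats and the earlier primary screen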); settings: DAMGO, Fluo4 calcium flux, at 10 µM; active compounds read high
Sequence of Short transient receptor potential channel 4 (Mus musculus) (Q9QUQ5 whole entry, looked up): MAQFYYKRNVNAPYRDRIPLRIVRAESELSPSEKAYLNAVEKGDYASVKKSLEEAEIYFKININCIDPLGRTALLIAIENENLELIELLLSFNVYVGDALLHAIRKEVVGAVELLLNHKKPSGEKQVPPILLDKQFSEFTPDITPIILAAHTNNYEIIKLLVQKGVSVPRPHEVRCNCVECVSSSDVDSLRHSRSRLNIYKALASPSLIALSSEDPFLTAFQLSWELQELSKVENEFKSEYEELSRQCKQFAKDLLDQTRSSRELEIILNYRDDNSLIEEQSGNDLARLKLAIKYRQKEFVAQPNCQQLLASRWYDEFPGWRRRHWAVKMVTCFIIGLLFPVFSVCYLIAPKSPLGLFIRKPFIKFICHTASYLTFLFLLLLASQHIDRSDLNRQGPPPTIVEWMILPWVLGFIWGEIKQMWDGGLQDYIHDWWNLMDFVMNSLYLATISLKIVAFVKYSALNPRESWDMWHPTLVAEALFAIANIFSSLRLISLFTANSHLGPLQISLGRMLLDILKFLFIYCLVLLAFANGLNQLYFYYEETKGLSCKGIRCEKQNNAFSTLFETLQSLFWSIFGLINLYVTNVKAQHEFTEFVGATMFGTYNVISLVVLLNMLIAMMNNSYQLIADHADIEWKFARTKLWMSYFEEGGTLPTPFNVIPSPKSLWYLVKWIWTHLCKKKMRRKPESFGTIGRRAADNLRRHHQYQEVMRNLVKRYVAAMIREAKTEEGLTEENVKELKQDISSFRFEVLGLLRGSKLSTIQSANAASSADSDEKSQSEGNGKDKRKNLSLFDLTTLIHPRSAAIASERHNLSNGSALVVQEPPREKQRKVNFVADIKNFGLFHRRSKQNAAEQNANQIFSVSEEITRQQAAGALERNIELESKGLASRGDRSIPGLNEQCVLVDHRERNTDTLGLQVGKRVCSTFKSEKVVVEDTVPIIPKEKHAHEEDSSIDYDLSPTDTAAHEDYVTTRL

[6] = molecular target: Short transient receptor potential channel 4 (Mus musculus) (UniProt Q9QUQ5); assay: inhibitors of mouse TRPC4 channel, confirmation, cell-based, second round, Fluo4, HEK293 TRPC4beta/mu-opioid, 1 µM (AID 2637;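 active means calcium signal ratio cut to more than 3 SD under the fully stimulated control mean yet still positive, in both repeats and the primary screen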;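 on inhibition: percent of integrated ratio relative to wells lacking test compound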); settings: Fluo4 calcium flux, DAMGO, at 1 µM; active compounds read high
[7] = molecular target: Short transient receptor potential channel 4 (Mus musculus) (UniProt Q9QUQ5); assay: mouse TRPC4 channel activators, dose response, cell-based, HEK293 TRPC4/mu-opioid, Fluo-4 calcium (AID 434937)
[8] = molecular target: Short transient receptor potential channel 4 (Mus musculus) (UniProt Q9QUQ5); assay: TRPC4 positive allosteric modulators, dose response, cell-based, HEK293 TRPC4/mu-opioid, Fluo-4 calcium, EC20 DAMGO (AID 434941;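 active means earlier screen potentiator hit that boosts the TRPC4 ion channel at some dose, with a dose response; inactive means no potentiation, no dose response, or not a prior hit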;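 further: calcium entry triggered by an EC20 dose of DAMGO at the co-expressed mu-opioid receptor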)
[9] = molecular target: Short transient receptor potential channel 6 (Mus musculus) (UniProt Q61143); assay: inhibition of mouse TRPC6 channel, confirmation, selectivity assay for TRPC4 inhibitor project, cell-based, HEK293, membrane potential dye, duplicate (AID 434948;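 active means active in primary screen and both duplicates, each dropping signal beyond three positive-control SD with fluorescence still positive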); settings: HEK293 TRPC6, membrane potential dye fluorescence, at 10 µM, stimulated with maximal-effect acetylcholine; active compounds read high
Sequence of Short transient receptor potential channel 6 (Mus musculus) (Q61143 whole entry, looked up): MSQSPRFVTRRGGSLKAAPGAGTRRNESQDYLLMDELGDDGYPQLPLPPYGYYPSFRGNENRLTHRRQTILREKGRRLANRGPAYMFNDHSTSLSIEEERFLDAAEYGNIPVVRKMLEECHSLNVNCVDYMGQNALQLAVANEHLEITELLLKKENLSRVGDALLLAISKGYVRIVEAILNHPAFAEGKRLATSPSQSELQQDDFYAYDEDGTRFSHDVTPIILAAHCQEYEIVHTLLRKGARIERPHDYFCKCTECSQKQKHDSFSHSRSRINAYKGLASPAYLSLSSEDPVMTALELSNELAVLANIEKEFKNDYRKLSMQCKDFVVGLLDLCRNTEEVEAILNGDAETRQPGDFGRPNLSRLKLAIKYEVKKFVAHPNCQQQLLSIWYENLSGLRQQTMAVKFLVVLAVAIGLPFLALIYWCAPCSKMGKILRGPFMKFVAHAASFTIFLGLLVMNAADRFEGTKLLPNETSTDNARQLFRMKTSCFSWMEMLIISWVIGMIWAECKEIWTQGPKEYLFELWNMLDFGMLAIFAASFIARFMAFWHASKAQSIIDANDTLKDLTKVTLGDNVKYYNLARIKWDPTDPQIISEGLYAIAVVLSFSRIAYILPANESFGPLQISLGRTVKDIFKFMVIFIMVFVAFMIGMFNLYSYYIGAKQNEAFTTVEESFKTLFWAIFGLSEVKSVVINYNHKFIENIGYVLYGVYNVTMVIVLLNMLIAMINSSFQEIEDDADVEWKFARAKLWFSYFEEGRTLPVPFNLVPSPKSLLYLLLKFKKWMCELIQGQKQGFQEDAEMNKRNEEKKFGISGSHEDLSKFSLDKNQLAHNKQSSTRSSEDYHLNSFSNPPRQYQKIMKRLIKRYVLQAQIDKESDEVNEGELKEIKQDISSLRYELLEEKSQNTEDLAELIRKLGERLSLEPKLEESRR

[10] = molecular target: Short transient receptor potential channel 6 (Mus musculus) (UniProt Q61143); assay: activation of mouse TRPC6 channel, confirmation, selectivity assay for TRPC4 activator project, cell-based, HEK293, membrane potential dye, duplicate (AID 434950;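 active means membrane potential signal rise above negative control mean plus 3 SD in both duplicates, also active in the earlier TRPC4 screen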;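 on activation: 0% = buffer only wells and 100% = acetylcholine maximal-effect wells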); settings: HEK293 TRPC6, membrane potential fluorescence, at 10 µM; active compounds read high
[11] = molecular target: Short transient receptor potential channel 6 (Mus musculus) (UniProt Q61143); assay: TRPC6 potentiation by TRPC4 potentiator hits, confirmation, selectivity assay for TRPC4 potentiator project, HEK293 cells, membrane potential dye, duplicate (AID 434952;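 active means compound raising the membrane signal above positive-control mean plus 3 SD in both repeats, and a primary screen hit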); settings: HEK293 TRPC6, membrane potential dye fluorescence, at 10 µM, maximal acetylcholine added after compound; active compounds read high
[12] = molecular target: Short transient receptor potential channel 4 (Mus musculus) (UniProt Q9QUQ5); assay: calcium flux activators in TRPC4/5HT1a cells, counter-screen for TRPC4 activator project, cell-based, second counter screen, HEK293 TRPC4/5HT1a, Fluo-4 (AID 434977;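 active means calcium signal rise above buffer-control mean plus 5 SD in both duplicates, and also a hit in the primary screen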); settings: Fluo-4 calcium flux, at 10 µM; active compounds read high
[13] = calcium flux inhibitors in TRPC4/5HT1a cells, confirmation, counter-screen for TRPC4 inhibitor project, cell-based, second counter screen, HEK293 TRPC4/5HT1a, Fluo-4 (AID 434978;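 active means primary screen active whose calcium signal fell more than 3 SD beyond the full-serotonin control mean in both duplicate plates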;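 on outcome: serotonin given first at submaximal then at maximal dose after compound preincubation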); settings: Fluo-4 calcium flux, at 10 µM, serotonin added to trigger calcium flux; active compounds read high
[14] = tested on: TRPC4 (mouse), co-expressed with 5HT1a in HEK293; assay: calcium flux potentiators in TRPC4/5HT1a cells, confirmation, counter-screen for TRPC4 potentiator project, cell-based, second counter screen, HEK293 TRPC4/5HT1a, Fluo-4 (AID 434979;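 active means signal rise over 3 SD above mean of control wells given weak agonist, in both repeats and first screen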); settings: Fluo-4 calcium flux, at 10 µM, serotonin added at its EC20 dose; active compounds read high
[15] = calcium flux activation in mu-opioid HEK293 cells, confirmation, counter-screen for TRPC4 activator project, cell-based, HEK293 mu-opioid receptor line (AID 449723;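 active means hit in primary screen, with calcium signal over 5 SD above buffer well mean in both duplicates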;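 further: counter screen cells carry the mu-opioid receptor alone and lack TRPC4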); settings: Fluo-4 calcium fluorescence, at 10 µM; active compounds read high
[16] = calcium flux enhancement in mu-opioid HEK293 cells, confirmation, counter-screen for TRPC4 allosteric potentiator project, cell-based, HEK293 mu-opioid receptor line (AID 449724;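 active means calcium signal rise more than 3 SD above the low-dose agonist control mean, in both duplicate plates and the primary screen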); settings: Fluo-4 calcium flux, at 10 µM, compound added before EC20 DAMGO stimulus; active compounds read high

## CNCc1c(OCc2ccccc2)ccc2ccccc12
[1]
  outcome: inactive
[2]
  outcome: inactive
[3]
  outcome: inactive
[4]
  outcome: inactive
[5]
  inhibition: 92% (active)
[6]
  outcome: inactive
[7]
  outcome: inactive
[8]
  outcome: inactive
[9]
  inhibition: 46% (active)
[10]
  outcome: inactive
[11]
  outcome: inactive
[12]
  outcome: inactive
[13]
  inhibition: 34.9% (active)
[14]
  outcome: inactive
[15]
  outcome: inactive
[16]
  outcome: inactive

## O=C(c1ccc(Cl)c(Cl)c1)N(Cc1ccco1)c1ccc(O)cc1
[1]
  outcome: inactive
[2]
  outcome: inactive
[3]
  outcome: inactive
[4]
  outcome: inactive
[5]
  inhibition: 94% (active)
[6]
  outcome: inactive
[7]
  outcome: inactive
[8]
  outcome: inactive
[9]
  outcome: inactive
[10]
  outcome: inactive
[11]
  outcome: inactive
[12]
  outcome: inactive
[13]
  inhibition: 32% (active)
[14]
  outcome: inactive
[15]
  outcome: inactive
[16]
  outcome: inactive

## COc1cccc(O)c1CN1CCCC(C(=O)c2cccc(C(F)(F)F)c2)C1 (stereo not given)
[1]
  outcome: inactive
[2]
  outcome: inactive
[3]
  outcome: inactive
[4]
  outcome: inactive
[5]
  inhibition: 70% (active)
[6]
  outcome: inactive
[7]
  outcome: inactive
[8]
  outcome: inactive
[9]
  outcome: inactive
[10]
  outcome: inactive
[11]
  outcome: inactive
[12]
  outcome: inactive
[13]
  inhibition: 34.3% (active)
[14]
  outcome: inactive
[15]
  outcome: inactive
[16]
  outcome: inactive

## CCOC(=O)C1(Cc2cccc(OC)c2)CCN(Cc2ccc(OC)c(O)c2)CC1
[1]
  outcome: inactive
[2]
  outcome: inactive
[3]
  outcome: inactive
[4]
  outcome: inactive
[5]
  outcome: inactive
[6]
  outcome: inactive
[7]
  outcome: inactive
[8]
  outcome: inactive
[9]
  outcome: inactive
[10]
  outcome: inactive
[11]
  outcome: inactive
[12]
  outcome: inactive
[13]
  outcome: inactive
[14]
  outcome: inactive
[15]
  outcome: inactive
[16]
  outcome: inactive

## C=CCNc1nc(N2CCCC2)nc2ccccc12
[1]
  outcome: inactive
[2]
  outcome: inactive
[3]
  outcome: inactive
[4]
  outcome: inactive
[5]
  inhibition: 98% (active)
[6]
  inhibition: 74% (active)
[7]
  outcome: inactive
[8]
  outcome: inactive
[9]
  inhibition: 37.5% (active)
[10]
  outcome: inactive
[11]
  outcome: inactive
[12]
  outcome: inactive
[13]
  inhibition: 19.9% (active)
[14]
  outcome: inactive
[15]
  outcome: inactive
[16]
  outcome: inactive

## CCCCNCC1C(Oc2ccc(Cl)cc2)C(=O)N1c1ccccc1C (stereo not given)
[1]
  outcome: inactive
[2]
  outcome: inactive
[3]
  outcome: inactive
[4]
  outcome: inactive
[5]
  outcome: inactive
[6]
  outcome: inactive
[7]
  outcome: inactive
[8]
  outcome: inactive
[9]
  outcome: inactive
[10]
  outcome: inactive
[11]
  outcome: inactive
[12]
  outcome: inactive
[13]
  outcome: inactive
[14]
  outcome: inactive
[15]
  outcome: inactive
[16]
  outcome: inactive

## COc1cc(CNCCc2ccc(F)cc2)ccc1OCc1ccc(Cl)nc1
[1]
  outcome: inactive
[2]
  outcome: inactive
[3]
  outcome: inactive
[4]
  outcome: inactive
[5]
  inhibition: 84% (active)
[6]
  outcome: inactive
[7]
  outcome: inactive
[8]
  outcome: inactive
[9]
  inhibition: 40.5% (active)
[10]
  outcome: inactive
[11]
  outcome: inactive
[12]
  outcome: inactive
[13]
  outcome: inactive
[14]
  outcome: inactive
[15]
  outcome: inactive
[16]
  outcome: inactive

## CCCn1nc([N+](=O)[O-])c(C(C#N)c2nc3ccccc3o2)c(Cl)c1=O (stereo not given)
[1]
  outcome: inactive
[2]
  outcome: inactive
[3]
  outcome: inactive
[4]
  outcome: inactive
[5]
  inhibition: 96% (active)
[6]
  outcome: inactive
[7]
  outcome: inactive
[8]
  outcome: inactive
[9]
  inhibition: 28% (active)
[10]
  outcome: inactive
[11]
  outcome: inactive
[12]
  outcome: inactive
[13]
  inhibition: 39.9% (active)
[14]
  outcome: inactive
[15]
  outcome: inactive
[16]
  outcome: inactive

## Fc1ccccc1CNCCC(Cc1ccccc1)c1ccc2c(c1)OCO2 (stereo not given)
[1]
  outcome: inactive
[2]
  outcome: inactive
[3]
  outcome: inactive
[4]
  outcome: inactive
[5]
  outcome: inactive
[6]
  outcome: inactive
[7]
  outcome: inactive
[8]
  outcome: inactive
[9]
  outcome: inactive
[10]
  activation: 48% (active)
[11]
  outcome: inactive
[12]
  outcome: inactive
[13]
  outcome: inactive
[14]
  outcome: inactive
[15]
  outcome: inactive
[16]
  outcome: inactive

## COc1ccc(C)cc1N(C(=O)c1snc(C(N)=O)c1N)C(C(=O)NC1CCCC1)c1ccc(F)cc1 (stereo not given)
[1]
  outcome: inactive
[2]
  outcome: inactive
[3]
  outcome: inactive
[4]
  outcome: inactive
[5]
  inhibition: 91% (active)
[6]
  inhibition: 67% (active)
[7]
  outcome: inactive
[8]
  outcome: inactive
[9]
  outcome: inactive
[10]
  outcome: inactive
[11]
  outcome: inactive
[12]
  outcome: inactive
[13]
  inhibition: 41.2% (active)
[14]
  outcome: inactive
[15]
  outcome: inactive
[16]
  outcome: inactive

## Cc1cc(Br)c(NC(=O)CN(C)CCOc2ccccc2)c(Br)c1
[1]
  outcome: inactive
[2]
  outcome: inactive
[3]
  outcome: inactive
[4]
  outcome: inactive
[5]
  inhibition: 81% (active)
[6]
  outcome: inactive
[7]
  outcome: inactive
[8]
  outcome: inactive
[9]
  outcome: inactive
[10]
  outcome: inactive
[11]
  outcome: inactive
[12]
  outcome: inactive
[13]
  inhibition: 45.2% (active)
[14]
  outcome: inactive
[15]
  outcome: inactive
[16]
  outcome: inactive

## COc1ccc(F)cc1C(=O)C1CCCN(Cc2ccc3c(c2)OCCO3)C1 (stereo not given)
[1]
  outcome: inactive
[2]
  outcome: inactive
[3]
  outcome: inactive
[4]
  outcome: inactive
[5]
  inhibition: 94% (active)
[6]
  outcome: inactive
[7]
  outcome: inactive
[8]
  outcome: inactive
[9]
  outcome: inactive
[10]
  outcome: inactive
[11]
  outcome: inactive
[12]
  outcome: inactive
[13]
  inhibition: 38.7% (active)
[14]
  outcome: inactive
[15]
  outcome: inactive
[16]
  outcome: inactive

## CCOC(=O)C1=C(C)NC(=O)CC1c1cc2c(cc1[N+](=O)[O-])OCO2 (stereo not given)
[1]
  outcome: inactive
[2]
  outcome: inactive
[3]
  outcome: inactive
[4]
  outcome: inactive
[5]
  inhibition: 71% (active)
[6]
  inhibition: 40% (active)
[7]
  outcome: inactive
[8]
  outcome: inactive
[9]
  outcome: inactive
[10]
  outcome: inactive
[11]
  outcome: inactive
[12]
  outcome: inactive
[13]
  inhibition: 20.2% (active)
[14]
  outcome: inactive
[15]
  outcome: inactive
[16]
  outcome: inactive

## Cc1cc(N2CCCCCC2)nc2ccccc12
[1]
  outcome: inactive
[2]
  outcome: inactive
[3]
  outcome: inactive
[4]
  outcome: inactive
[5]
  inhibition: 87% (active)
[6]
  inhibition: 55% (active)
[7]
  outcome: inactive
[8]
  outcome: inactive
[9]
  outcome: inactive
[10]
  outcome: inactive
[11]
  outcome: inactive
[12]
  outcome: inactive
[13]
  inhibition: 15.6% (active)
[14]
  outcome: inactive
[15]
  outcome: inactive
[16]
  outcome: inactive

## COc1ccc(/C=C/C(=O)Oc2cc(O)cc(O)c2)cc1
[1]
  outcome: inactive
[2]
  outcome: inactive
[3]
  outcome: inactive
[4]
  outcome: inactive
[5]
  inhibition: 96% (active)
[6]
  outcome: inactive
[7]
  outcome: inactive
[8]
  outcome: inactive
[9]
  outcome: inactive
[10]
  outcome: inactive
[11]
  outcome: inactive
[12]
  outcome: inactive
[13]
  inhibition: 27.4% (active)
[14]
  outcome: inactive
[15]
  outcome: inactive
[16]
  outcome: inactive
